What all share (conditions): 25 µM; exposure: 24-48 hpf
In assay [1] the test system is Danio rerio Tg(wt1b:EGFP) embryo, pronephros. The assay is described as follows: glomerular separation, fold change vs DMSO control; higher = glomeruli further apart (abnormal). The method in brief:
(§1)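 Dechorionated Tg(wt1b:EGFP) zebrafish embryos were exposed to 25 μM compound in 0.5% DMSO, HEPES-buffered E3 with 0.003% PTU, from 24 to 48 hpf at 28.5°C. Pronephroi were imaged dorsally in agarose-filled 96-well plates (470 nm, 10 z-slices). On maximum projections, 16 reference points were set manually in Fiji and a macro computed distances and angles. Values more than 2 SD from the feature mean were excluded. Each feature is a fold change relative to the mean of same-day DMSO controls.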

The test system is the same in assay [2]. The assay is described as follows: glomerular width (mean of left and right), fold change vs DMSO control; higher = wider glomerulus. The method in brief: as §1
For assay [3] the test system is unchanged. Kind of assay: fraction of imaged embryos annotated as normal kidney; higher = less nephrotoxic; extreme values may be limits of the assay. The method in brief:
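From 24 to 48 hpf at 28.5°C, dechorionated Tg(wt1b:EGFP) zebrafish embryos in 12-well plates were kept in 5 mM HEPES-buffered E3 with 0.003% PTU, 0.5% DMSO and 25 μM compound. Pronephroi were imaged by widefield fluorescence at 470 nm and judged by eye from maximum projections. Reported is the proportion of embryos per treatment in the normal-kidney category.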

Assay [4] shares this test system. The assay is described as follows: pronephric angle neck segment to proximal convoluted tubule (mean of left and right), fold change vs DMSO control; higher = larger pronephric angle. The method in brief:
as §1

Counter-ions that a name gives are not always drawn. ± gives the standard deviation or the standard deviation of the averaged measurements.

Compound `CC(=O)c1ccc2c(c1)N(CCCN(C)C)c1ccccc1S2` [Acetopromazine maleate salt] gave a glomerular separation in assay [1] of 0.953 ± 0.23. The compound further returned a glomerular width in assay [2] of 0.924 ± 0.071. The “fraction of imaged embryos annotated as normal kidney” value (“fraction of imaged embryos annotated” for short) in assay [3] is 1. The “pronephric angle neck segment” value in assay [4] was determined as 0.969 ± 0.02.

Compound `C[C@@]1(O)CCOC(=O)C1` [Mevalonic-D, L acid lactone] registered a glomerular separation in assay [1] of 0.897 ± 0.23. Besides, the glomerular width in assay [2] stood at 1.09 ± 0.03. For the same compound, the “fraction of imaged embryos annotated” value in assay [3] amounted to 0.75. The “pronephric angle neck segment” value in assay [4] was 1.062 ± 0.0042.

Regarding `CC1=C(CC(=O)O)c2cc(F)ccc2/C1=C\c1ccc([S+](C)[O-])cc1` (stereo not given) [Sulindac], the glomerular separation in assay [1] turned out to be 0.735 ± 0.15. Moreover, the glomerular width in assay [2] was found to be 0.8774 ± 0.0075. The “fraction of imaged embryos annotated” value in assay [3] was 0.667. The “pronephric angle neck segment” value in assay [4] was found to be 1.0374 ± 0.00064.

`C#CCN(C)CCCOc1ccc(Cl)cc1Cl` [Clorgyline hydrochloride] showed a glomerular separation in assay [1] of 0.959 ± 0.32. In addition, in assay [2], the glomerular width came to 1.05 ± 0.029. Moreover, the “fraction of imaged embryos annotated” value in assay [3] is 1. In assay [4], the “pronephric angle neck segment” value was found to be 0.984 ± 0.047.

As to `CN(C)[C@@H]1C(O)=C(C(N)=O)C(=O)[C@@]2(O)C(O)=C3C(=O)c4c(O)ccc(Cl)c4[C@@](C)(O)[C@H]3C[C@@H]12` [Chlortetracycline hydrochloride], in assay [1], the glomerular separation was determined as 1.18 ± 0.35. For the same compound, the glomerular width in assay [2] amounted to 1.04 ± 0.012. The “fraction of imaged embryos annotated” value in assay [3] was 0.583. Also, in assay [4], the “pronephric angle neck segment” value stood at 0.9692 ± 0.0065.

In turn, `COCC1=C(C(=O)OC(C)OC(=O)OC(C)C)N2C(=O)[C@@H](NC(=O)/C(=N\OC)c3csc(N)n3)[C@H]2SC1` (stereo not given in full) [Cefpodoxime proxetil] had a glomerular separation in assay [1] of 1.06 ± 0.52. For the same compound, in assay [2], the glomerular width came to 0.893 ± 0.055. The “fraction of imaged embryos annotated” value in assay [3] was determined as 1. The “pronephric angle neck segment” value in assay [4] is 1.05 ± 0.054.

The compound `Nc1nnc(-c2cccc(Cl)c2Cl)c(N)n1` [Lamotrigine] showed a glomerular separation in assay [1] of 0.99 ± 0.4. The compound also registered a glomerular width in assay [2] of 0.999 ± 0.016. In addition, the “fraction of imaged embryos annotated” value in assay [3] is 0.9. In assay [4], the “pronephric angle neck segment” value is 0.998 ± 0.039.

Turning to `CCC[C@@H]1C[C@@H](C(=O)N[C@@H]([C@H]2O[C@H](SC)[C@H](O)[C@@H](O)[C@H]2O)[C@@H](C)O)N(C)C1` [Lincomycin hydrochloride], in assay [1], the glomerular separation was 0.865 ± 0.33. In assay [2], the glomerular width came out at 0.984 ± 0.037. In addition, the “fraction of imaged embryos annotated” value in assay [3] was found to be 0.917. In addition, in assay [4], the “pronephric angle neck segment” value is 0.9548 ± 0.0043.

On to `CNCC(O)c1ccc(O)c(O)c1` (stereo not given) [Racepinephrine hydrochloride], for which the glomerular separation in assay [1] was found to be 0.935 ± 0.21. Further, in assay [2], the glomerular width came out at 0.946 ± 0.011. The “fraction of imaged embryos annotated” value in assay [3] stood at 0.667. Moreover, the “pronephric angle neck segment” value in assay [4] is 0.998 ± 0.035.

Regarding `CCN(CC)C(=O)C1(c2ccccc2)CC1CN` (stereo not given) [Milnacipran hydrochloride], the glomerular separation in assay [1] stood at 0.724 ± 0.23. This compound also had a glomerular width in assay [2] of 1.19 ± 0.037. The “fraction of imaged embryos annotated” value in assay [3] came to 1. In assay [4], the “pronephric angle neck segment” value is 0.9653 ± 0.008.

(Values after the supplement of paper PMC7366291.)
